# Reference: PubChem BioAssay
# Active and inactive are the calls of the source. Unless noted, how the calls were made is not given here.
# What was measured:
# [1] = tested on: XIP peptide (Xip251-270) binding; experiment: XIP fragment 251-270 binding compounds – biochemical, small-molecule microarray, fluorescence 635/667 nm, 0.1 µg/mL protein, primary screen (AID 1182); details: fluorescent protein binding, 635 nm, higher = more signal, called active from +8 up or from −8 down
# XIP peptide (Xip251-270) = experiment: compounds binding XIP fragment 251-270 – biochemical, small-molecule microarray, fluorescence 635/667 nm, 0.5 µg/mL protein, primary screen (AID 1183); details: fluorescence 635 nm, higher = more signal
# [2] = blood-stage malaria parasite viability loss – strain 3D7, DAPI fluorescence, 100 nL, primary screen (AID 1184);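 further: parasites grown inside human red blood cells in medium with human serum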; details: P. falciparum 3D7 growth, 3 d, higher = more signal
# [3] = target: Homeobox protein Hox-A13 (Mus musculus) (UniProt Q62424); experiment: disruptors of Hoxa13 oligonucleotide interaction – biochemical, fluorescence polarization, labeled oligonucleotide, primary screen (AID 1185); details: Hoxa13:DNA binding, 15 min, higher = more signal, called active from +8 up or from −8 down
# Chain of Homeobox protein Hox-A13 (Mus musculus) (Q62424 whole entry, looked up): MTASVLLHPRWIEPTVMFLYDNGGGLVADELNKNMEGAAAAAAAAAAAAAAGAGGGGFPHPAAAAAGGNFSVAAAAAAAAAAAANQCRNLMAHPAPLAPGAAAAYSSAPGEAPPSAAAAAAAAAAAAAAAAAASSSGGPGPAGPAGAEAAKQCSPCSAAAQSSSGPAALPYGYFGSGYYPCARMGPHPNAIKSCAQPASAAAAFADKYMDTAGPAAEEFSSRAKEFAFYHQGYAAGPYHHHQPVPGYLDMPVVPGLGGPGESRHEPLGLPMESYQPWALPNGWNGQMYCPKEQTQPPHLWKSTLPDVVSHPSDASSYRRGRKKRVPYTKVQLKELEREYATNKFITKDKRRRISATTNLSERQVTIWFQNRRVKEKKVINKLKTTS
# [4] = blockers of DNA damage checkpoint Chk1 activation – imaging, HeLa, hydroxyurea, phospho-Chk1 antibody, percent positive cells, primary screen (AID 1186); details: hydroxyurea-induced phospho-Chk1 immunofluorescence imaging, higher = more signal
# [5] = blockers of DNA damage checkpoint Chk1 activation – imaging, HeLa, hydroxyurea, phospho-Chk1 nuclear intensity, primary screen (AID 1187); details: hydroxyurea-induced phospho-Chk1 immunofluorescence imaging, higher = more signal
Structure (SMILES),composite z-score [1],composite z-score (XIP peptide (Xip251-270)),z-score [2],z-score [3],z-score [4],z-score [5]
CNS(=O)(=O)c1ccc(C)cc1,0.493 (inactive),-0.259,0.749,-0.38 (inactive),-0.41 (inactive),-0.155 (inactive)
C[N+](C)(C)CCCCNC(=O)[C@H]1C[C@H]2C(=O)N3CCC[C@H]3C(=O)N2[C@H]1c1cccc(OCCO)c1,0.265 (inactive),-0.465,1.2,-2.27 (inactive),-0.302 (inactive),-0.124 (inactive)
CN1C(=O)C2C=CC(C(O)c3ccco3)N(Nc3ccccc3)C2C1=O (stereo not drawn),-0.225 (inactive),0.343,-0.142,-3.54 (inactive),-0.221 (inactive),-0.752 (inactive)
COCCOC(=O)N1C(=O)[C@@]2(c3cc(C#CCC(C(=O)OC)C(=O)OC)ccc31)[C@H](C(=O)N1CCN(c3ncccn3)CC1)[C@H]1C(=O)O[C@H](c3ccccc3)[C@H](c3ccccc3)N1[C@@H]2c1ccccc1OCCO,0.171 (inactive),0.679,-2.03,-0.504 (inactive),0.0845 (inactive),0.176 (inactive)
COCCOC(=O)N1C(=O)[C@@]2(c3ccccc31)[C@H](c1ccccc1OCCO)N1[C@H](c3ccccc3)[C@H](c3ccccc3)OC(=O)[C@H]1[C@@H]2C(=O)N1CCN(c2ncccn2)CC1,1.04 (inactive),0.799,-2.2,-1.99 (inactive),0.0172 (inactive),0.0629 (inactive)
C[N+](C)(C)CCCCNC(=O)[C@@H]1C[C@@H]2C(=O)N[C@@H](Cc3ccccc3)C(=O)N2[C@@H]1c1cccc(OCCO)c1,1.09 (inactive),0.645,-0.421,-2.57 (inactive),0.367 (inactive),0.276 (inactive)
CC(C)CNC(=O)[C@@]1(Cc2ccccc2I)c2ccccc2C(=O)N(C2CCCCC2)[C@H]1c1ccc(CO)cc1,2.15 (inactive),0.696,-1.15,-3.77 (inactive),0.145 (inactive),-0.0021 (inactive)
C=CCNC(=O)[C@@H]1[C@H]2C(=O)O[C@H](c3ccccc3)[C@H](c3ccccc3)N2[C@H](c2ccc(OCCO)cc2)[C@@]12C(=O)Nc1ccc(C#CCC(C(=O)OC)C(=O)OC)cc12,1.21 (inactive),0.905,-2.22,-1.05 (inactive),0.222 (inactive),0.477 (inactive)
C=CCOC(=O)[C@H]1[C@@H]2C(=O)O[C@@H](c3ccccc3)[C@@H](c3ccccc3)N2[C@@H](c2ccc(OCCOC(=O)[C@H]3C[C@H]4C(=O)N[C@@H](CCCC[N+](C)(C)C)C(=O)N4[C@H]3c3ccc(O)cc3)cc2)[C@]12C(=O)Nc1ccc(I)cc12,1.7 (inactive),0.848,0.615,-2.52 (inactive),-0.324 (inactive),-0.62 (inactive)
COCCOC(=O)N1C(=O)[C@@]2(c3ccccc31)[C@H](C(=O)N1CCc3cc(OC)c(OC)cc3C1)[C@H]1C(=O)O[C@H](c3ccccc3)[C@H](c3ccccc3)N1[C@@H]2c1ccc(OCCO)cc1,2.52 (inactive),0.8,-2.33,1.9 (inactive),0.111 (inactive),0.55 (inactive)
COCCOC(=O)N1C(=O)[C@@]2(c3cc(C#CCNC(N)=O)ccc31)[C@H](C(=O)N1CCN(c3ncccn3)CC1)[C@H]1C(=O)O[C@H](c3ccccc3)[C@H](c3ccccc3)N1[C@@H]2c1ccc(OCCO)cc1,0.0897 (inactive),0.697,-0.939,0.245 (inactive),0.138 (inactive),0.0943 (inactive)
COc1ccc(CCNC(=O)[C@@]2(C)c3ccccc3C(=O)N(C(C)C)[C@H]2c2ccc(CO)cc2)cc1,-0.15 (inactive),0.388,-0.57,-2.77 (inactive),0.0394 (inactive),-0.33 (inactive)
CC(C)C(CO)N1C(=O)[C@@H]2C3C(=O)OCCC/C=C\[C@H]3OC23C=CCN(CCN2CCOCC2)C(=O)[C@@H]13 (stereo partly drawn),-0.0949 (inactive),-0.816,1.17,-7 (inactive),0.248 (inactive),-0.0469 (inactive)
O=C1O[C@H](c2ccccc2)[C@H](c2ccccc2)N2[C@H]1[C@@H](C(=O)N1CCCCCCC1)[C@]1(C(=O)Nc3ccc(C#CC4=CCCCC4)cc31)[C@H]2c1ccc(OCCO)cc1,2.27 (inactive),0.77,-2.33,-15.4 (active),0.606 (inactive),1.04 (inactive)
O=C1N(Cc2ccccc2)c2ccccc2[C@@H]2OC(c3ccc(OCCCO)cc3)=N[C@]12CCS(=O)(=O)c1ccccc1,0.7 (inactive),0.677,-2.13,1.28 (inactive),-0.413 (inactive),-0.77 (inactive)
C=CCC(OC(C)=O)[C@@H]1[C@@H](N(Cc2cc3ccccc3o2)C(=O)c2cccc3ccccc23)c2cc(OCCCO)ccc2N1C(=O)c1ccc(-c2ccccc2)cc1 (stereo partly drawn),0.277 (inactive),0.287,-3.01,-0.424 (inactive),0.0396 (inactive),0.577 (inactive)
[N-]=[N+]=NCc1ccccc1[C@@H]1OC(c2ccc(OCCCO)cc2)=N[C@]1(Cc1ccccc1)C(=O)NCC(O)CO (stereo partly drawn),-0.275 (inactive),-0.0063,-2.06,-2.01 (inactive),-0.0268 (inactive),0.117 (inactive)

Structure (SMILES),composite z-score [1],composite z-score (XIP peptide (Xip251-270)),z-score [2],z-score [3],z-score [4],z-score [5]
NCCCCCNC(=O)[C@@H]1C[C@@H]2C(=O)N[C@@H](Cc3ccccc3)C(=O)N2[C@@H]1c1ccc(O)cc1,0.632 (inactive),0.549,1.35,-1.87 (inactive),0.296 (inactive),0.204 (inactive)
CC[C@@H]1C=C(C(=O)O)[C@H](c2ccc(Br)cc2)N1S(=O)(=O)c1ccc(C)cc1,0.693 (inactive),0.159,-0.737,-3.11 (inactive),-0.0321 (inactive),0.0367 (inactive)
[N-]=[N+]=NCc1ccccc1[C@@H]1OC(c2ccc(OCCCO)cc2)=N[C@]1(Cc1ccccc1)C(N)=O,0.906 (inactive),0.689,-2.13,-3.49 (inactive),-0.395 (inactive),-0.0798 (inactive)
CC(C)C[C@@H]1NC(=O)[C@@H]2C[C@H](C(=O)NCc3ccc(F)cc3)[C@H](c3cccc(OCCO)c3)N2C1=O,0.832 (inactive),0.421,0.124,-3.95 (inactive),0.465 (inactive),0.554 (inactive)
C=C(COC)/C(=C/C[C@H](OC(C)=O)c1ccc(CO)o1)c1cc(C(=O)OC)ccc1OC,0.443 (inactive),-0.257,-2.07,-4.87 (inactive),-0.45 (inactive),-0.735 (inactive)
CC(C)C(=C=CC[C@@H](O)c1ccc(OCCO)cc1)C[C@@H](O)COCc1ccccc1,0.372 (inactive),0.195,-2.45,-3.75 (inactive),-1.27 (inactive),-0.437 (inactive)
CCCC[C@H]1OB(O)C[C@H]2C1=C(COC)C[C@H]1C(=O)N(C)C(=O)[C@H]12,-0.267 (inactive),-0.0711,1.5,-9 (active),0.534 (inactive),0.312 (inactive)
C=CCOC(=O)[C@H]1[C@@H]2C(=O)O[C@@H](c3ccccc3)[C@@H](c3ccccc3)N2[C@@H](c2ccc(OCCOC(=O)[C@H]3C[C@H]4C(=O)N[C@@H](CCCCNC(C)=O)C(=O)N4[C@H]3c3cccc(OCCO)c3)cc2)[C@]12C(=O)Nc1ccccc12,0.899 (inactive),0.528,-1.69,-1.77 (inactive),-0.843 (inactive),-0.373 (inactive)
O=C(CS)NCCCCCCNC(=O)[C@@H]1C[C@@H]2C(=O)N[C@@H](Cc3ccccc3)C(=O)N2[C@@H]1c1cccc(OCCO)c1,0.644 (inactive),0.763,1.17,-2.64 (inactive),0.835 (inactive),1.17 (inactive)
COCCOC(=O)N1C(=O)[C@@]2(c3cc(C#Cc4ccc(OC)cc4)ccc31)[C@H](c1ccc(OCCO)cc1)N1[C@H](c3ccccc3)[C@H](c3ccccc3)OC(=O)[C@H]1[C@@H]2C(=O)N1CCN(c2ncccn2)CC1,0.0039 (inactive),0.695,-1.84,0.99 (inactive),0.13 (inactive),0.436 (inactive)
CC1(C)C2C=C(C(O)C3C=CC4C(=O)NC(=O)C4N3Nc3ccc(Cl)cc3Cl)C[C@@H]1C2 (stereo partly drawn),1.15 (inactive),0.231,0.665,-4.45 (inactive),0.955 (inactive),0.327 (inactive)
NC(=O)NCC#Cc1ccc2c(c1)[C@]1(C(=O)N2)[C@H](c2ccccc2OCCO)N2[C@H](c3ccccc3)[C@H](c3ccccc3)OC(=O)[C@H]2[C@@H]1C(=O)Nc1nc2ccccc2s1,0.213 (inactive),0.324,-1.89,1.61 (inactive),0.164 (inactive),0.212 (inactive)
O=C1C2C=CC(C(O)c3cc(C(F)(F)F)cc(C(F)(F)F)c3)N(n3cnnc3)C2C(=O)N1Cc1ccccc1 (stereo not drawn),-0.0242 (inactive),0.662,-1.06,-2.95 (inactive),0.506 (inactive),0.135 (inactive)
Oc1ccc2cc[n+](Cc3sc4ccccc4c3Cl)cc2c1,0.558 (inactive),0.904,-1.11,-4.76 (inactive),-0.0224 (inactive),-0.106 (inactive)
CCCC=C(CCC)[C@@H](NC(=O)c1cccs1)c1ccc(C(F)(F)F)cc1,0.0798 (inactive),0.477,-1.65,-2.14 (inactive),0.247 (inactive),0.201 (inactive)
C[C@@]1([C@@H](NC(=O)c2ccc(-c3ccccc3)cc2)c2ccc(Cl)cc2)C[C@H]1C1CCCCC1,-0.223 (inactive),0.492,-0.311,-2.06 (inactive),-0.273 (inactive),0.861 (inactive)
